PubChem BioAssay (NCI)
Compounds without any hit were thinned out: in the full panel of roughly 83,000, 20% have a hit.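 48-hour exposure, single concentration, 96-well plates; percent growth endpoint where 0 means no net growth. Active: below 10.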 The source made the active and inactive calls.

What was measured:
Experiment in all cases: NCI-60 one-dose screen, 48 h (100 = growth as untreated, 0 = no growth, -100 = all killed)
Settings in all cases: 10 µM
[1] = tested on: SR leukemia
[2] = tested on: RPMI-8226 leukemia
[3] = tested on: OVCAR-8 ovarian
[4] = tested on: OVCAR-5 ovarian
[5] = tested on: OVCAR-4 ovarian
[6] = tested on: SK-OV-3 ovarian
[7] = tested on: IGROV1 ovarian
[8] = tested on: OVCAR-3 ovarian
[9] = tested on: HS 578T breast
[10] = tested on: NCI/ADR-RES ovarian
[11] = tested on: T-47D breast
[12] = tested on: MDA-MB-435 melanoma
[13] = tested on: SW-620 colon
[14] = tested on: MCF7 breast
[15] = tested on: HCT-116 colon
[16] = tested on: HCC-2998 colon
[17] = tested on: KM12 colon
[18] = tested on: BT-549 breast

Measured: growth

CC(CN(C)C)Oc1ccccc1NC1=C(Cl)C(=O)C(Nc2ccccc2OC(C)CN(C)C)=C(Cl)C1=O (configuration not stated)
inactive: [6] 58.9%
active: [1] -9.43% | [2] -34.5% | [3] -85.3% | [4] -72.2% | [5] -97.6% | [7] -76.4% | [8] -96.2% | [9] 3.54% | [10] -24.5% | [11] -42% | [12] -71% | [13] -66.5% | [14] -47% | [15] -70.3% | [16] -87.4% | [17] -1.19%

CN(C)CCCOc1ccc(NC2=C(Cl)C(=O)C(Nc3ccc(OCCCN(C)C)cc3)=C(Cl)C2=O)cc1
active: [1] -1.57% | [2] -44.1% | [3] -68.3% | [4] -60.6% | [5] -98.9% | [7] -68.2% | [8] -98.3% | [9] -0.291% | [10] 8.96% | [11] -39.3% | [12] -89% | [13] -58.4% | [14] -49.4% | [15] -86.9% | [16] -90.6% | [17] -63%
inactive: [6] 24.4%

Clc1ccc(/C=C2\CCCC3C2=Nc2ccccc2NC3c2ccc(Cl)cc2)cc1 (configuration not stated)
inactive: [1] 21.5% | [3] 65.8% | [4] 93.8% | [5] 79.5% | [6] 70.9% | [7] 83.1% | [8] 67% | [9] 102% | [10] 99.4% | [11] 104% | [18] 83% | [12] 11.9% | [13] 41.5% | [14] 35.8% | [17] 17.3%
active: [2] -16% | [15] -87%

C=CCSC(CC)(CC)C(=O)NC
inactive: [1] 99.3% | [2] 101% | [3] 105% | [4] 104% | [5] 109% | [6] 105% | [7] 113% | [8] 112% | [9] 106% | [10] 107% | [11] 102% | [12] 109% | [13] 103% | [14] 94.6% | [15] 94% | [16] 102% | [17] 104%

CC(=O)/C(=C/c1ccc(Br)cc1)C(=O)c1ccccc1
active: [1] -16.8% | [2] -26.3%
inactive: [3] 63.7% | [4] 86.6% | [5] 81.4% | [6] 120% | [7] 74% | [8] 81.9% | [9] 90.7% | [10] 85.8% | [11] 86.5% | [18] 96.9% | [12] 65.9% | [13] 58.2% | [14] 43.4% | [15] 12.2% | [17] 58.6%

COc1cc2cc(Oc3ccc(NC(=O)Nc4ccc(C(F)(F)F)cc4)cc3)c(C)nc2cc1OC
inactive: [1] 59.6% | [2] 52.7% | [3] 37.8% | [4] 92.9% | [5] 49% | [6] 38.8% | [7] 71.9% | [8] 67% | [9] 70.9% | [10] 64.1% | [11] 57.5% | [18] 113% | [12] 80.3% | [13] 75.3% | [14] 84.3% | [15] 47.2% | [16] 94.8% | [17] 64.4%

CCN(CC)CCOc1ccc2c(c1O)C(=O)c1ccccc1C2=O
inactive: [1] 63.5% | [2] 90.3% | [3] 62.4% | [4] 104% | [5] 85.5% | [6] 77.6% | [7] 97.3% | [8] 94.7% | [9] 84.6% | [10] 72% | [11] 97.2% | [12] 94.5% | [13] 67.9% | [14] 82.1% | [15] 44.9% | [16] 96.7% | [17] 98%

COC1OC(COS(=O)OC)C(O)C(O)C1OS(=O)OC (configuration not stated)
inactive: [1] 80% | [2] 99.7% | [3] 114% | [4] 90.5% | [5] 116% | [6] 104% | [7] 97.7% | [8] 106% | [9] 102% | [11] 110% | [12] 105% | [13] 103% | [14] 88.4% | [15] 105% | [16] 97.7% | [17] 98.5%

CCN(CC)CCN1c2nc3ccccc3cc2Sc2cc3ccccc3nc21
active: [1] -53% | [2] -15.9% | [3] 7.3% | [10] 4.85% | [18] -92.4% | [12] -25% | [13] -29.7% | [14] -100% | [15] -45.4% | [16] -99%
inactive: [4] 13.6% | [5] 15.8% | [6] 46% | [8] 27.1% | [9] 12.4% | [11] 73.5%

Cc1ccc(NC(=O)N2CCCCC2)cc1[N+](=O)[O-]
inactive: [1] 39.3% | [2] 41.7% | [3] 72.2% | [4] 101% | [5] 111% | [6] 112% | [7] 87.3% | [8] 115% | [9] 54.8% | [10] 95.4% | [11] 121% | [13] 73.3% | [14] 92.9% | [15] 94.7% | [16] 103% | [17] 111%

C1CN(CC2CCC(CN3CCOCC3)O2)CCO1 (configuration not stated)
inactive: [1] 61.7% | [2] 92.3% | [3] 104% | [4] 109% | [5] 107% | [6] 90.2% | [7] 108% | [8] 112% | [9] 104% | [10] 101% | [11] 81.5% | [12] 104% | [13] 92.2% | [14] 53.2% | [15] 89% | [16] 102% | [17] 105%

CC[N+](CC)=c1ccc2nc3c(cc(NCc4ccccc4)c4ccccc43)oc-2c1
inactive: [18] 39.4%
active: [1] -9.48% | [2] -21.1% | [3] -27.2% | [4] -91.4% | [5] -93.1% | [6] -8.74% | [7] -94.5% | [8] -54.9% | [9] -20.4% | [11] -55.9% | [12] -98.9% | [13] -82.5% | [14] -82.2% | [15] -35.6% | [16] -94.8% | [17] -88.6%

CCCC1(CN2c3ccccc3Sc3ccc(Cl)cc32)CCN(CC)C1 (configuration not stated)
active: [1] -50.1% | [2] -43.2% | [3] -41.2% | [4] 8.89% | [7] -42.7% | [8] 2.48% | [9] -22.8% | [12] -94.7% | [13] -94.7% | [14] -93.7% | [15] -100% | [16] -49.5% | [17] -44.5%
inactive: [5] 28.3% | [6] 21.7% | [10] 31.4%

COc1cc(-c2nn(-c3ccc(NC(=O)NCCNS(=O)(=O)c4ccc(F)cc4)cc3)cc2-c2ccncc2)ccc1Cl
active: [1] 1.26% | [2] -21.6% | [3] 9.18% | [8] 7.55% | [18] -3.98% | [12] -0.232% | [14] 6.49% | [15] -3.49% | [16] 6.84% | [17] 2.84%
inactive: [4] 27.1% | [5] 41.8% | [6] 18.1% | [7] 27.3% | [9] 21.6% | [11] 34.8% | [13] 18.3%

CC(=O)Nc1cc2c(cc1Cl)Cc1cc(Cl)ccc1-2
inactive: [1] 80.1% | [2] 111% | [3] 88.2% | [4] 83.7% | [5] 83.9% | [6] 96% | [7] 72.4% | [8] 103% | [9] 78.6% | [11] 29.2% | [18] 99.2% | [12] 98.4% | [13] 97.5% | [14] 40.1% | [15] 99.3% | [16] 65.6% | [17] 87.4%

CCOc1ccccc1/C=N\N=C\c1ccccc1O
inactive: [1] 80.6% | [2] 100% | [3] 107% | [4] 120% | [5] 112% | [6] 95.7% | [7] 95.8% | [8] 88.9% | [9] 110% | [11] 78.5% | [18] 84.2% | [12] 107% | [13] 105% | [14] 84.2% | [15] 98.8% | [16] 102% | [17] 95.3%

COc1ccc2nc3cc(Cl)ccc3c(N)c2c1
active: [1] -39.1% | [2] -1.72% | [3] -44.4% | [4] -91.8% | [5] -98% | [6] -97.7% | [7] -33% | [8] -93.7% | [10] -97.2% | [11] -82% | [18] -95.6% | [12] -74.2% | [13] -70.2% | [15] -99.2% | [16] -99% | [17] -84.3%

O=C1CSC(=S)N1/N=C/c1ccc(Cl)s1
inactive: [1] 98.2% | [2] 97.4% | [3] 106% | [4] 97.6% | [5] 119% | [6] 92.6% | [7] 100% | [8] 104% | [9] 112% | [11] 102% | [18] 102% | [12] 106% | [13] 108% | [14] 101% | [15] 107% | [16] 99.8% | [17] 97.5%
